Our source for the Potency values is PubChem BioAssay (NCATS).

Active and inactive are the calls of the source. A call without a number means that no potency is given here. Calls follow the shape of the dose curve; as a rule, active = well fitted inhibition curve with a large enough effect; inconclusive = small, poorly fitted or top-dose-only effect; inactive = flat fitted curve, though single readings scatter.

The target in this test is DNA polymerase III PolC-type (Bacillus subtilis (strain 168)) (UniProt P13267). The test can be described thus: qHTS Validation Assay for the Inhibitors of DNA Replication in Gram-Positive Bacteria (AID 485295).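 Also: reconstituted holoenzyme with PolC plus beta clamp SSB and primase.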 Particulars: Gram-positive bacterial DNA replication assay; series mostly up to 57.1 µM. The protocol: B Subtilis DNA polymerase III holoenzyme complex was assayed for DNA production by fluorescent detection of the double-stranded DNA product with PicoGreen dye. The holoenzyme complex was reconstituted from the following purified protein components: DNA Polymerase III, beta subunit processivity factor, SSB single-stranded DNA binding protein, and Primase. Single-stranded, circular M13Gori was used as a substrate with dNTPs and NTPs also supplied to the substrate reagent. Compounds from the NCGC collection were incubated with the holoenzyme mixture for […] at room temperature to allow binding to occur, and then the reaction was started by the addition of substrate. After 30 min incubation at room temperature, PicoGreen solution containing EDTA was added to stop the reaction and to visualize the double-stranded DNA produced. Reaction progress was measured in a ViewLux CCD imager in fluorescence intensity mode by using 480 nm excitation and 540 nm emission filter set.
DNA polymerase III PolC-type (Bacillus subtilis (strain 168)), sequence (P13267 whole entry, looked up): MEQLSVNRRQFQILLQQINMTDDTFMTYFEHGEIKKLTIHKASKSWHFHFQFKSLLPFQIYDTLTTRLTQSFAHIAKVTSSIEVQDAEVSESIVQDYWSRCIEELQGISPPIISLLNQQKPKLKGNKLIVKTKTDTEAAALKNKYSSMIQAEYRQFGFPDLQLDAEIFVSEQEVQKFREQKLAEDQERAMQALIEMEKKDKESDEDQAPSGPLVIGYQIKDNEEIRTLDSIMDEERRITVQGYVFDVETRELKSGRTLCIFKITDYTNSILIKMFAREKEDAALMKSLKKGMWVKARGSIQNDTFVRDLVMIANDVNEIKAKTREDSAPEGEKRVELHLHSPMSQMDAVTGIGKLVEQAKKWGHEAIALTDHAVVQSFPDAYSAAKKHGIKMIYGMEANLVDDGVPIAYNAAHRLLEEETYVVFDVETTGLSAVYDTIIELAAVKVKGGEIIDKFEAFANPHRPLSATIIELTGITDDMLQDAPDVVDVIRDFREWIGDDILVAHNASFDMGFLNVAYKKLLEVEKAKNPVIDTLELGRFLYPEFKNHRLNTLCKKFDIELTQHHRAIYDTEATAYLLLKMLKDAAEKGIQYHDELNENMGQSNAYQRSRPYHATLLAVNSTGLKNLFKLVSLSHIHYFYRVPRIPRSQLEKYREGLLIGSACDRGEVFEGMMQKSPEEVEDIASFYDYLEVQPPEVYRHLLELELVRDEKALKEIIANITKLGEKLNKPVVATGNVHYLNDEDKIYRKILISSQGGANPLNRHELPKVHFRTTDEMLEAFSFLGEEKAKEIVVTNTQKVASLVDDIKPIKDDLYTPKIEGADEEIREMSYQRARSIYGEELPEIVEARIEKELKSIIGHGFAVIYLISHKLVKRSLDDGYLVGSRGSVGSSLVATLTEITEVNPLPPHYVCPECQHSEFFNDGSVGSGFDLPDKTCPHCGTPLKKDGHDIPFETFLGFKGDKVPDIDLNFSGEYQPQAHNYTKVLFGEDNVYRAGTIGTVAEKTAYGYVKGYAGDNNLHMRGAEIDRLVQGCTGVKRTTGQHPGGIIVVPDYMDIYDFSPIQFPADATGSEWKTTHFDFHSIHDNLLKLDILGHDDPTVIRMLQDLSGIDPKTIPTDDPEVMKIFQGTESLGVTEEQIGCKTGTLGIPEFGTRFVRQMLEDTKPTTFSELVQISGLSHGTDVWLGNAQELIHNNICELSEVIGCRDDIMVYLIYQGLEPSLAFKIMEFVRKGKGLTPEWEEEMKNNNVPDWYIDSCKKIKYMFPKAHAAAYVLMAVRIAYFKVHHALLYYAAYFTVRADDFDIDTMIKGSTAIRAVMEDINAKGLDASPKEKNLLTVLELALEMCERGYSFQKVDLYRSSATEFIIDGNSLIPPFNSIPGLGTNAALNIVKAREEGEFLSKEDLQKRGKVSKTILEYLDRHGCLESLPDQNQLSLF
1. Thaw screening compounds.
2. Label assay plates. Prepare pipette tips, reagent reservoirs, buffers and controls.
1. Thaw Enzymes, DNA template, Nucleotides and PicoGreen dye concentrate. Thawed enzymes are stable on ice for ~1
week. Other thawed components are stable indefinitely.
2. Prepare sufficient quantities of Enzyme, Substrate and PicoGreen Quench mixes (according to Table II). For the number of
compound plates being screened.
3. Ensure that the tip wash station reservoirs have clean water and turn on recirculating chiller so that the chilled deck position
1. Load 2 uL of EDTA controls (250 mM, Background, 100 % inhibition) and 2 uL of DMSO controls (Negative control, 0%
inhibition) in the screening plates (flat-bottomed black 384-well polypropylene, Greiner Bio-one).
2. Place Enzyme mix reservoir on the chiller position of the liquid handler deck. Make sure that chiller will maintain
temperature of Enzyme mix at 4degC. Substrate mix and PicoGreen Quench can be stored at room temp.
3. Program liquid handling robotics to dispense 18 uL of Enzyme mix into assay plates. Wash tips.
4. Aspirate and dispense 2 uL of compound from compound plates, mix and Incubate at room temperature for 10 minutes.
5. Aspirate 5 ul of Substrate mix, dispense into assay plates and mix by pipetting. Wash tips.
6. Incubate at room temperature (21 +/- 1 deg C) for 20 minutes.
7. Quench reactions by addition of 25 uL PicoGreen Quench mix and mix by pipetting (using HTS robotics or bulk reagent
dispenser such as a Multidrop or uFill). Keep plates in the dark or stacked until ready to read fluorescence.
8. Read fluorescence intensity of plates on plate reader using "Fluorescein (Ex 485 nm/ Em 535 nm, 0.1s)" setting.
Regarding `NCCc1cnc[nH]1`, the Potency entry was “inactive”.
Turning to `C[C@](N)(Cc1ccc(O)c(O)c1)C(=O)O`, the Potency entry is “inactive”.
In the case of `Cc1cn([C@H]2C=C[C@@H](CO)O2)c(=O)[nH]c1=O`, the Potency result was “inactive”.
As to `COc1ccccc1OCC(O)CN1CCN(CC(=O)Nc2c(C)cccc2C)CC1` (stereo not given), the Potency entry was “inactive”.
With `CCCNCC(O)COc1ccccc1C(=O)CCc1ccccc1` (stereo not given) the entry was “inactive”; with `Clc1ccc2nsnc2c1NC1=NCCN1`, “inactive”.
Regarding `Nc1ccn([C@H]2CC[C@@H](CO)O2)c(=O)n1`, the Potency result is “inactive”.
With `Cc1ccccc1N1C(=O)c2cc(S(N)(=O)=O)c(Cl)cc2NC1C` (stereo not given) the entry was “inactive”.
With `Cc1cnc(C(=O)NCCc2ccc(S(=O)(=O)NC(=O)NC3CCCCC3)cc2)cn1` the entry was “inactive”; with `O=C(CCCN1CCC(O)(c2ccc(Cl)cc2)CC1)c1ccc(F)cc1`, “inactive”.
`Nc1nc2c(ncn2COC(CO)CO)c(=O)[nH]1`: the Potency entry is “inactive”.
As to `CN(C)c1nc(N(C)C)nc(N(C)C)n1`, the Potency result is “inactive”.
With `CCOC(=O)Nc1ccc(NCc2ccc(F)cc2)nc1N` the entry was “inactive”.
Regarding `CC(C(=O)O)c1cccc(C(=O)c2ccccc2)c1` (stereo not given), the Potency entry is “inactive”.
In the case of `CC(COc1ccccc1)N(CCCl)Cc1ccccc1` (stereo not given), the Potency result is “inactive”.
With `CN(Cc1cnc2nc(N)nc(N)c2n1)c1ccc(C(=O)N[C@@H](CCC(=O)O)C(=O)O)cc1` the entry was “inactive”; with `CC[N+](CC)(CC)CCOc1cccc(OCC[N+](CC)(CC)CC)c1OCC[N+](CC)(CC)CC`, “inactive”.
With `COc1cc2c(c(OC)c1OC)-c1ccc(OC)c(=O)cc1[C@@H](NC(C)=O)CC2`, the Potency entry was “inactive”.
As for `Clc1ccc(C(c2ccccc2Cl)C(Cl)Cl)cc1` (stereo not given), the entry is “inactive”.
As for `CN1CCN(C2=Nc3cc(Cl)ccc3Nc3ccccc32)CC1`, the entry is “inactive”.
As for `COc1ccc2[nH]cc(CCNC(C)=O)c2c1`, the entry is “inactive”; as for `CN1C(C(=O)Nc2ccccn2)=C(O)c2ccccc2S1(=O)=O`, “inactive”.
On to `CC(C)NCC(O)COc1ccc(CCOCC2CC2)cc1` (stereo not given), for which the Potency result is “inactive”.
For the compound `Clc1ccc2c(c1)C(N1CCNCC1)=Nc1ccccc1O2`, the Potency result is “inactive”.
For `CCc1cccc2c3c([nH]c12)C(CC)(CC(=O)O)OCC3` (stereo not given), the Potency entry is “inactive”.
For the compound `Cc1cc(C(C)(C)C)cc(C)c1CC1=NCCN1`, the Potency result is “inactive”.
With `CN1C2CCC1CC(OC(=O)C(CO)c1ccccc1)C2` (stereo not given), the Potency entry was “inactive”.
As for `Cc1cn([C@H]2C[C@H](N=[N+]=[N-])[C@@H](CO)O2)c(=O)[nH]c1=O`, the entry is “inactive”.
As for `NS(=O)(=O)c1cc2c(cc1Cl)NCNS2(=O)=O`, the entry is “inactive”; as for `COC(=O)Nc1nc2ccc(C(=O)c3cccs3)cc2[nH]1`, “inactive”; as for `O=C(c1ccc(OCCN2CCCCC2)cc1)c1c(-c2ccc(O)cc2)sc2cc(O)ccc12`, “inactive”.
Turning to `COc1cc2nc(N3CCN(C(=O)c4ccco4)CC3)nc(N)c2cc1OC`, the Potency result is “inactive”.
Consider `CCOC(=O)C(C)(C)Oc1ccc(Cl)cc1`, for which the Potency result was “inactive”.
Take `NCCS(=O)(=O)O`: the Potency result is “inactive”.
With `NC(=O)NO` the entry was “inactive”.
As for `CS(=O)(=O)Nc1ccc([N+](=O)[O-])cc1Oc1ccccc1`, the entry is “inactive”.
With `CC(C)(Oc1ccc(C2CC2(Cl)Cl)cc1)C(=O)O` (stereo not given) the entry was “inactive”; with `CN1CCC(=C2c3ccccc3CC(=O)c3sccc32)CC1`, “inactive”; with `CC1COc2c(N3CCN(C)CC3)c(F)cc3c(=O)c(C(=O)O)cn1c23` (stereo not given), “inactive”.
For `COc1ccc(C2CNC(=O)C2)cc1OC1CCCC1` (stereo not given), the Potency result is “inactive”.
